Structures are written as SMILES. The campaign covered roughly 98,000 compounds. About 4,900 (5%) were called active. Shown is part of a subset that was picked to be rich in actives. Unmarked numbers belong to inactive results. Rule as the data show it: active = inhibition above about 30%; inactive = the rest.

Results on 95 molecules are retold here after PubChem BioAssay AID738 (SRMLSC, 2007).

A short description of the test: growth inhibition of yeast control strain, primary screen, counter-screen for post-Golgi transport modulator project (AID 738). As to conditions: efflux-deficient yeast background strain, growth absorbance A615, 16 h; at 10 µM; hits give high values. On the technique in general: Counterscreens check selectivity or assay interference.
Usually inhibition stands for the drop in the measured response relative to a control, in per cent. `Fc1ccc(-n2c(Cc3ccccc3)nnc2SCc2nc(-c3ccc(Cl)cc3)no2)cc1`: the inhibition is 46.4% (active).

`NC(=O)COc1ccc(/C=N/NC(=O)C2CCCN2S(=O)(=O)c2ccc(Cl)cc2)cc1` (stereo not given): the inhibition is 18.9%.

With `CCOc1ccc(CNC(=O)C2CCC(=O)N2C2CCCC2)cc1OC` (stereo not given), the inhibition is 13.3%.

`CCN(CC)CCN1C(=O)C(=O)/C(=C(/O)c2cnn(-c3ccccc3)c2C)C1c1cccs1` (stereo not given): the inhibition is 10.5%.

Consider `COc1ccccc1Oc1ccc(S(=O)(=O)Nc2cccnc2)cc1`, for which the inhibition is 0.59%.

As for `Cc1ccccc1OCC(=O)Nc1ccc(N2CCN(C(=O)C(C)C)CC2)c(Cl)c1`, the inhibition is 6.6%.

As to `N#Cc1nc(Cc2ccccc2)oc1NCCc1ccccc1`, the inhibition is 21.1%.

For the molecule `CCOc1c2ccc(C(=O)NCc3ccc(OC(F)(F)F)cc3)cc2nn1C`, the inhibition is -2.75%.

With `CCOC(=O)c1cc2sccc2n1Cc1ccc(C#N)cc1`, the inhibition is 33.7% (active).

Regarding `O=S(=O)(NC1CCCCC1)c1ccc(F)c2ccccc12`, the inhibition was 35.4% (active).

As to `O=C(CCn1c(=O)[nH]c2ccccc2c1=O)NCCCN1CCN(c2cccc(Cl)c2)CC1`, the inhibition is 1.72%.

Take `COc1ccc(C(=O)NC(=S)NNC(=O)CCc2ccccc2)cc1`: the inhibition was 31.5% (active).

`Cc1ccc(Cc2c(C)nc3nc(SCC(=O)NCCN4CCOCC4)nn3c2C)cc1`: the inhibition was 20%.

As for `COc1cc(Cl)c(C)cc1NC(=O)CSc1nnc(-c2cccnc2)n1Cc1ccco1`, the inhibition is 3.14%.

In the case of `Cc1ccc(C(=O)Nc2ccccc2C(=O)NC2CCCCC2)cc1S(=O)(=O)N1CCOCC1`, the inhibition was 36.2% (active).

Take `CC1CC(C)CN(C/C=C/c2ccccc2[N+](=O)[O-])C1` (stereo not given): the inhibition was 7.64%.

Consider `CCOc1ccc2nc(N3CCCN(C(=O)Nc4ccccc4C)CC3)c(C#N)cc2c1`, for which the inhibition is 56.8% (active).

As for `Cc1ccc(-n2nc(N)c3c(=O)oc(N(C)C)nc32)cc1`, the inhibition was 33.1% (active).

For `Cc1ccc2oc(=O)c3cnn(CC(=O)N4CCN(c5ccccn5)CC4)c3c2c1`, the inhibition is -3.03%.

For the molecule `CCCCNC(=O)CSc1nc2ccc(NC(=O)CSc3nnc(COc4ccccc4C)n3C)cc2s1`, the inhibition is -0.61%.

For the molecule `CS(=O)(=O)N(CC(=O)N1CCN(Cc2ccc3c(c2)OCO3)CC1)c1ccc2c(c1)OCO2`, the inhibition was 2.83%.

On to `O=C(Cn1cnc2ccccc2c1=O)NCC1COc2ccccc2O1` (stereo not given), for which the inhibition is -2.34%.

For the molecule `Cc1cc2c(cc1C)N(C(=O)CN1C(=O)c3ccccc3C1=O)C(C)(C)c1ssc(=S)c1-2`, the inhibition was 32.6% (active).

With `CCOC(=O)N1CCN(c2c(NCCCN3CCCC(C)C3)c(=O)c2=O)CC1` (stereo not given), the inhibition was -0.16%.

With `COc1ccccc1N1CCN(C(=O)c2ccc(S(=O)(=O)N3CCCCC3)cc2)CC1`, the inhibition was -0.79%.

For `CSc1ccc(S(=O)(=O)NC2CCCCC2)cc1`, the inhibition was 10.7%.

In the case of `COc1cc(OC)c(C(=O)NC2CC(C)(C)NC(C)(C)C2)cc1OC`, the inhibition was -5.38%.

In the case of `O=c1c2ccccc2nc2n1C(CSCc1ccccc1)CS2` (stereo not given), the inhibition was 3.79%.

Regarding `O=C(COc1ccc(/C=N/NS(=O)(=O)c2ccccc2)cc1)NCCc1ccccc1`, the inhibition is 5.69%.

Turning to `Cc1cc(Nc2ccccc2)nc(N)n1`, the inhibition was 4.89%.

For the molecule `COc1ccccc1NC(=O)COc1ccc(C(=O)OCC(=O)N(C(C)C)C(C)C)cc1OC`, the inhibition is 13.2%.

As for `Cc1cc(NC(=O)CN2CCCC(C)C2)n(-c2nc3ccccc3s2)n1` (stereo not given), the inhibition is 19.3%.

On to `CCn1c2ccccc2c2cc(NC(=O)C/C(C)=N/NC(=O)c3ccccc3N)ccc21`, for which the inhibition was -1.98%.

Turning to `CCOc1ccccc1C1C(C(=O)OC)=CN(C)C=C1C(=O)OC`, the inhibition was 11.7%.

With `CC(=O)Nc1cc2ccc(OC(C)=O)cc2oc1=O`, the inhibition is -1.59%.

With `O=C(NC12CC3CC(CC(C3)C1)C2)N1CCCC(CO)C1` (stereo not given), the inhibition was 7.31%.

On to `O=C(CCS(=O)(=O)c1cccc2nsnc12)N1CCN(c2ccccc2F)CC1`, for which the inhibition was 30.8% (active).

With `O=C1C=C(c2ccc(Cl)cc2)C(=O)N1Nc1ccccc1`, the inhibition was 99.5% (active).

For `O=C(CN1C(=O)NC(Cc2ccccc2)(Cc2ccccc2)C1=O)NCC1CCCCC1`, the inhibition is 16.1%.

With `ONC(=Nc1ccccc1)c1ccccc1Cl`, the inhibition was 24.2%.

Regarding `NC(=O)C1(N2CCCCC2)CCN(C2CC(=O)N(Cc3ccc(N4CCCC4=O)cc3)C2=O)CC1` (stereo not given), the inhibition was 10.8%.

For the molecule `CC(CN1CCOCC1)c1ccccc1` (stereo not given), the inhibition was 5.77%.

For the molecule `CN(Cc1ccccc1)C(=O)CCNC(=O)Cn1cnc2ccccc2c1=O`, the inhibition is 32.8% (active).

For the molecule `Cc1cccc(NC(=O)CSc2nnc(NC(=O)CN3CCOCC3)s2)c1`, the inhibition was -6.56%.

For `CCOC(=O)c1nnn(-c2nonc2-n2cccc2)c1CN1CCOCC1`, the inhibition was -2.3%.

Take `Cc1c(NC(=O)c2cc(-c3ccc(Cl)s3)nc3ccccc23)c(=O)n(-c2ccccc2)n1C`: the inhibition was 44.6% (active).

Take `CC(C)CC(=O)N1CCC(O)(CS(=O)(=O)Cc2ccccc2)CC1`: the inhibition is 12.7%.

As to `COc1cc(/C=C(/NC(=O)c2ccccc2)C(=O)Nc2cccc(O)c2)c([N+](=O)[O-])cc1OC`, the inhibition is 15.7%.

On to `Cc1cccc(NC(=O)CN2C(=O)CNC2=O)c1`, for which the inhibition is 9.16%.

For `CSCCC(NS(=O)(=O)c1ccc2c(c1)oc(=O)n2C)C(=O)NC1CCCc2ccccc21` (stereo not given), the inhibition was -5.76%.

`COCCCNC(=O)C1CC(=O)N(CCc2ccccc2)C1` (stereo not given): the inhibition was 5.92%.

On to `Cc1noc(C)c1S(=O)(=O)N(CC(=O)NCc1ccc(Cl)cc1)c1ccc2c(c1)OCO2`, for which the inhibition was 4.52%.

Regarding `CCC1(CC)NC(=O)N(CC(=O)OCC(=O)Nc2ccc(C(F)(F)F)cc2)C1=O`, the inhibition was 5.34%.

Regarding `O=C(Nc1ccccc1)OCc1cc(-c2ccc(Cl)cc2)on1`, the inhibition was 10.1%.

Regarding `CC(C)(C)NC(=O)NC(=O)COC(=O)Cn1c(C(F)(F)F)nc2ccccc21`, the inhibition is 2.81%.

As for `CCC(C)Sc1nnc(-c2c[nH]c3ccccc23)n1CCOC` (stereo not given), the inhibition was 0.59%.

For the molecule `COc1ccc(C)cc1NC(=O)c1[nH]c(C)c(C(C)=O)c1C`, the inhibition is 55% (active).

Consider `COc1cc(/C=N/NC(=O)Nc2ccccc2)ccc1OCCOc1ccccc1C`, for which the inhibition was -1.48%.

As for `Cc1ccccc1OC/C(O)=C(\C#N)c1nc2ccccc2[nH]1`, the inhibition is 48.1% (active).

Turning to `O=C(O)c1ccccc1NC(=S)NC(NC(=O)c1ccccc1[N+](=O)[O-])C(Cl)(Cl)Cl` (stereo not given), the inhibition was 21.6%.

In the case of `O=c1cc(N2CCN(Cc3ccccc3)CC2)c(-c2ccccc2)n[nH]1`, the inhibition was 23.1%.

As for `CCOC(=O)c1c(C2CC2)csc1NC(=O)CSCc1c(C)noc1C`, the inhibition is 23.3%.

Consider `COc1ccc(-c2nc(CCNC(=O)c3ccc(Br)o3)cs2)cc1`, for which the inhibition is 36.5% (active).

Regarding `Cc1ccc(C(=O)OC2=CC(=O)CC(C)(C)C2)cc1`, the inhibition was -1.57%.

On to `CC(Sc1nc2ccccc2c(=O)n1Cc1ccco1)C(=O)c1ccccc1` (stereo not given), for which the inhibition is 20.6%.

As to `CCOc1cc2[nH]c(=S)n(CCN3CCCCC3C)c(=O)c2cc1OCC` (stereo not given), the inhibition was -3.72%.

Take `CCc1ccc(C(=O)CSc2nnc(C)c(=O)[nH]2)cc1`: the inhibition is 22%.

`CC(c1ccco1)N(C(=O)COc1ccccc1[N+](=O)[O-])c1ccccn1` (stereo not given): the inhibition was 14.2%.

For `COc1cccc(CNc2nc3nc4c(c(=O)n3[nH]2)CCC4)c1`, the inhibition was 3.19%.

With `C/C(=N/NC(=O)c1ccc(NC(=O)c2ccc(F)cc2)cc1)c1ccccc1`, the inhibition is 4.86%.

As to `O=C(Oc1ccccc1)Oc1ccc2c(c1)oc(=O)c1ccccc12`, the inhibition was 41% (active).

With `CCOC(=O)c1c(-c2ccccc2)csc1NC(=S)NC(=O)c1ccccc1`, the inhibition was 15.1%.

For `O=C(NCCc1ccccc1)/C(=C\c1ccc([N+](=O)[O-])cc1)NC(=O)c1ccccc1`, the inhibition was 3.12%.

As for `CCCCSc1[nH]c(=O)c(C(=O)OCC)cc1C#N`, the inhibition is -5.6%.

Consider `Cc1ccc(-c2noc(CSc3nnnn3-c3ccccc3)n2)cc1`, for which the inhibition is 48.9% (active).

`CCOc1c2ccc(C(=O)NC3CCCc4ccccc43)cc2nn1CC` (stereo not given): the inhibition was -2.36%.

For `CCc1ccc(NC(=O)CSc2nc3ccccc3c(=O)n2CCN2CCOCC2)cc1`, the inhibition is 7.51%.

As to `COc1ccc(SCc2noc(C(=O)NCC3CCCO3)c2C(=O)O)cc1` (stereo not given), the inhibition was 0.46%.

As for `CN(C)/C=C/C(=O)c1ccccc1F`, the inhibition is 36.4% (active).

Consider `O=C(c1ccco1)N1CCN(C(=O)C2c3ccccc3Oc3ccccc32)CC1`, for which the inhibition was 0.85%.

`N#Cc1c(C(F)(F)F)cc(-c2ccccc2)nc1SCC(=O)N1CCOCC1`: the inhibition is -3.4%.

For `COc1ccc(CC(=O)Nc2ccc(-c3nnc(-c4ccc(C)cc4)o3)cc2)cc1`, the inhibition is 5.16%.

As for `CC(CC(=O)Nc1cc(C(F)(F)F)ccc1Cl)c1ccccc1` (stereo not given), the inhibition is 16%.

In the case of `O=c1c2ccccc2c(-c2ccc(F)cc2)nn1-c1ccc(C(F)(F)F)cc1`, the inhibition was 23.4%.

In the case of `CCCc1nc2ccccc2c(C(=O)OCC(=O)c2ccc3c(c2)NC(=O)CO3)c1CC`, the inhibition is 2.23%.

Turning to `COc1cc(NS(=O)(=O)c2ccc(N/C=C(\C=O)c3nc4cc(Cl)ccc4o3)cc2)nc(OC)n1`, the inhibition is -2.08%.

For `CCCSc1nc2c(c(=O)[nH]c(=O)n2C)n1CCc1ccccc1`, the inhibition was 16.6%.

With `O=C(CNS(=O)(=O)c1ccc(Br)s1)N1CCN(C(=O)c2ccco2)CC1`, the inhibition was -3.81%.

As for `CCOC(=O)c1[nH]c2ccc(C)cc2c1N=C(C)N(C)C`, the inhibition is 30.6% (active).

In the case of `Cc1ccc(S(=O)(=O)NCC(=O)N2CCN(c3ccccn3)CC2)cc1`, the inhibition was 2.13%.

In the case of `O=C(CNC(=O)c1ccccc1)NCC(=O)OCc1ccc(Cl)cc1`, the inhibition is 2.68%.

In the case of `Cn1c(NN)nc2sc3c(c2c1=O)CCC3`, the inhibition is 7.4%.

In the case of `Cc1ccc(C(=O)Nc2ccc3c(c2)OCO3)cc1S(=O)(=O)N1CCCCC1`, the inhibition is 16.4%.

For the molecule `Cc1cc(C)c(C#N)c(SCc2[nH]nc3c2C(c2ccccc2)C(C#N)=C(N)O3)n1` (stereo not given), the inhibition is -0.29%.

`CCOC(=O)c1sc(NC(=O)CSc2ncccn2)c(C#N)c1C`: the inhibition is 21.6%.
